From PubChem BioAssay
Vaccinia Venus – qHTS for Stage-Specific Inhibitors of Vaccinia Orthopoxvirus: Venus Reporter Primary qHTS | Potency, µM (top dose mostly 36.5 µM), for inactives: at the highest dose activity change, negative = inhibition, hits mostly inhibitors | Vaccinia virus Venus reporter expression, fluorescence | 330,000 tested, 0.46% active; calls by dose curve; tested in A549 cells; also: nearly all actives have a fitted effect of over 30% in size
AMA1 RON2 block – qHTS for Inhibitors of AMA1-RON; Towards Development of Antimalarial Drug Lead: Primary Screen. AlphaScreen AMA1-biotinylated RON2 peptide binding. AID 720542, 2013. Potency, µM (highest dose often 58.2 µM), for inactives: at the highest dose activity change, negative = inhibition, most hits filed as inhibitors. 360,000 tested, 0.2% active;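 also: 0% = vehicle wells and -100% = peptide control; nearly all actives have a fitted effect of over 45% in size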
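AMA1 (3D7) with his tag at 25 nM final met compounds first, then biotinylated RON2 peptide at 25 nM; detection used donor plus acceptor beads, 10 µg/mL apiece, read by AlphaScreen after 30 min at room temperature.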
Pf growth 96h – Primary qHTS for delayed death inhibitors of the malarial parasite plastid, 96 hour incubation; P. falciparum luciferase reporter growth, 96 h; Potency, µM (titrated, usually from 28.7 µM), inactives show top-dose activity change, negative = inhibition, hits mostly inhibitors; 320,000 tested, 6.9% active; AID 504834, 2011
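P. falciparum expressing integrated firefly luciferase grown in erythrocytes (2% hematocrit, 0.05% parasitemia final) with compounds for 96 hours at 37 C, 5% CO2. Growth inhibition read as loss of luminescence after adding luciferase detection reagent.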
Pf growth 48h – Primary qHTS for delayed death inhibitors of the malarial parasite plastid, 48 hour incubation. P. falciparum luciferase growth in erythrocytes, 48 h. Potency, µM (doses to about 28.7 µM), for the others: at the highest dose activity change, negative = inhibition, usual class: inhibitors. 310,000 tested, 5.9% active
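Luciferase-expressing P. falciparum in infected erythrocytes (2% hematocrit, 0.1% parasitemia final) in RPMI 1640/0.5% Albumax were exposed to compound for 48 hours at 37 C, 5% CO2; growth read as luminescence.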
VACV mCherry inh – qHTS for Stage-Specific Inhibitors of Vaccinia Orthopoxvirus: mCherry Reporter Primary qHTS; Vaccinia virus mCherry reporter infection, fluorescence; Potency, µM (doses to about 36.5 µM), without a hit: top-dose activity change, negative = inhibition, usual class: inhibitors; 310,000 tested, 0.63% active; AID 720579, 2013; calls by dose curve; tested in A549 cells; also: nearly all actives have a fitted effect of over 35% in size
Numbers without * were called inactive; i = inactive; ? = inconclusive; . = no result given. The list is not random: actives were taken first. Their share in the collection is about 8.7%. Unless noted, calls follow the shape of the dose curve; as a rule, active = well fitted curve in the direction sought with a large enough effect; inconclusive = small, poorly fitted or top-dose-only effect, or another doubt; inactive = no such curve, though single readings can be large; an effect the other way counts as inactive or inconclusive. Unless noted, % is scaled to controls: 0 for no effect and ±100 for the full control effect; potency is read from the fitted curve at half-maximal effect.

SMILES | Vaccinia Venus | AMA1 RON2 block | Pf growth 96h | Pf growth 48h | VACV mCherry inh
O=C(CNc1cc(S(=O)(=O)N2CCCC2)ccc1OCC(F)(F)F)Nc1cccc(C(F)(F)F)c1 | ? | -12.0% | 13.1µM* | ? | ?
Cc1cc(=O)n2nc(N3CCC(C(=O)Nc4ccc(C)c(Cl)c4)CC3)sc2n1 | -23.6% | . | . | . | -6.8%
CCOC(=O)c1c(C)[nH]c(C)c1C(=O)COC(=O)/C=C/c1ccc(Cl)cc1 | -17.7% | -15.4% | 9.28µM* | ? | -5.9%
CCOC(=O)C1=C(C)OC(N)=C(C#N)C1c1cc2cc(C)ccc2nc1N1CCCCC1 (configuration not stated) | -10.7% | 6.1% | 470.9% | ? | i
COCCCNc1nc2c(-c3cccc(Br)c3)nnn2c2ccccc12 | -3.2% | . | . | . | 5.4%
NC(=O)CSc1nc2ccccc2n1-c1ccccc1 | -11.4% | 0.0% | 9.28µM* | -16.1% | i
O=C(CN1CCCCCC1)Nc1cccc2c1OCO2 | -2.9% | 5.5% | 1.04µM* | 4.8% | -7.0%
COc1ccc(/C=C/C(=O)Nn2cnnc2)cc1 | -6.0% | -5.6% | ? | 2.7% | -10.3%
O=C(NCCCCc1ccccc1)c1cccc(NC(=O)C2CCCCC2)c1 | ? | -8.8% | . | . | i
O=C1NC(=O)C2(Cc3ccccc3N3CCCC32)C(=O)N1Cc1ccccc1 (configuration not stated) | . | -17.6% | -4.7% | ? | .
O=C(CN1CC[n+]2c(-c3cccs3)csc21)c1ccc(-c2ccccc2)cc1 | -12.4% | 38.4% | ? | 13.1µM* | i
CSc1nc(N)c2c3c(sc2n1)COC(C(C)C)C3 (configuration not stated) | -25.7% | 3.0% | 5.22µM* | . | .
Cc1ccc2c(c1)c1c3n2CCN(C(=O)C2CC2)C3CCC1 (configuration not stated) | -20.8% | ? | ? | . | -26.2%
CN(C(=S)NC1CCCCC1)C1(c2ccccc2Cl)CCCCC1=O (configuration not stated) | -22.1% | -11.2% | ? | 11.7µM* | -22.4%
C[N+](C)(C)CCOC(=O)C(O)(c1ccccc1)c1ccccc1 | . | . | 10.7µM* | -0.2% | .
O=C(Nc1cc(-c2nc3ccccc3o2)ccc1Cl)c1ccc(N2CCCCC2)c([N+](=O)[O-])c1 | -0.2% | . | . | . | -1.6%
COc1cccc2c1cc1c(=O)n(CC(=O)NCc3ccc(N(C)C)cc3)nc(C)n12 | -9.4% | . | . | . | -15.0%
C#CCOCCOCCOCCNc1nc(N2CCN(C(=O)Cn3cc(CCCN=C(N)N)nn3)CC2)nc(N2CCN(C(=O)[C@H](CCCCN)n3cc(CCC(=O)O)nn3)CC2)n1 | -8.3% | -17.9% | ? | -24.6% | -27.6%
Cc1ccc(C(=O)Nc2cccc(-c3nc(CNC(=O)c4cccc(N(C)C)c4)c(C)o3)c2)s1 | -14.0% | . | . | . | -26.3%
C/C(=N\NC(=O)c1ccc(C)cc1)c1c(C)[nH]n(-c2ccccc2)c1=O | . | 55.5% | 14.7µM* | -4.3% | .
Cc1ccc(-c2csc3ncnc(SCC(N)=O)c23)cc1 | -17.1% | 9.4% | 66.6% | -2.7% | -0.3%
CNC(=O)c1ccccc1NC(=O)c1cccc(S(=O)(=O)N2CCCCC2)c1 | 1.8% | -0.7% | 2.94µM* | ? | i
Cn1c(-c2cccc([N+](=O)[O-])c2)cnc1NCc1cccc([N+](=O)[O-])c1 | . | ? | 7.2% | 0.0% | .
CCCOc1nc2c(c(=O)n(C)c(=O)n2C)n1CC | . | . | 2.08µM* | 25.1% | .
FC(F)(F)c1cc(CCN2CCNC[C@@H]2CC2CCCCC2)cc(C(F)(F)F)c1 | ? | 0.0% | . | . | ?
SMILES | Vaccinia Venus | AMA1 RON2 block | Pf growth 96h | Pf growth 48h | VACV mCherry inh
COc1ccc(C(=O)Nc2cc(S(=O)(=O)N3CCCCC3)ccc2OC)cc1 | . | 6.4% | -7.2% | 11.3% | .
COC(=O)C1=C(c2ccc(-c3ccccc3)c(F)c2)C[C@@H]2CC[C@H]1N2C(=O)NCCCOC(C)C | ? | -2.7% | ? | ? | -20.9%
COc1ccc(-c2csc3nc(-c4cccnc4)nc(Cl)c23)cc1OC | -29.6% | 13.1% | 6.57µM* | 11.7µM* | -25.3%
COc1ccc(Oc2ncccc2[N+](=O)[O-])cc1 | -0.9% | 0.4% | 11.7µM* | ? | -21.3%
Cc1ccc2c(c1)CN(C(=O)CC(c1ccccc1)c1ccco1)CC(C)O2 (configuration not stated) | -26.4% | . | . | . | ?
Clc1nc(-c2cccnc2)nc2scc(-c3ccccc3)c12 | . | 8.6% | 1.04µM* | 11.7µM* | .
O=C(/C=C/c1ccccc1)/C=C/c1ccccc1 | 10µM* | -3.5% | ? | -24.6% | ?
Cc1ccc(-c2csc3nc(SCC(N)=O)n(Cc4ccccc4)c(=O)c23)cc1 | ? | 2.0% | 10.1% | 13.1µM* | -9.5%
CC(=O)c1cccc(OCc2cc(C(=O)NC3CCN(Cc4ccccc4)CC3)no2)c1 | . | 4.4% | 11.7µM* | -29.6% | .
C#CCOCCOCCOCCNc1nc(N2CCN(C(=O)[C@H](C)n3cc(CCCN=C(N)N)nn3)CC2)nc(N2CCN(C(=O)[C@H](CCCCN)n3cc(CCCC)nn3)CC2)n1 | . | . | 11.7µM* | ? | .
Cc1cc(OC(C)C(=O)Nc2cccc(-c3nc4ccccc4o3)c2)cc(C)c1Cl (configuration not stated) | -0.8% | . | . | . | -17.1%
Cc1ccc(OCc2cc(C(=O)N3CCCCCCC3)no2)cc1C | . | -0.7% | 1.65µM* | 14.4% | .
Cc1cc(NCCOCCO)n2c(nc3ccccc32)c1C#N | -6.5% | 1.9% | 1.85µM* | ? | -2.2%
O=C(/C=C/c1ccccc1)Nn1cnnc1 | . | -10.2% | 14.7µM* | 31.5% | .
CN(CCO)C(=O)c1cn(C2CCN(Cc3ccc(C(F)(F)F)cc3)CC2)nn1 | -11.9% | . | . | . | -9.9%
